Assay outcomes (PubChem BioAssay)
Sampled rows, rich in hits. Any-hit rate of the full collection: about 2.8%.
PG9 Ab binder: binders of HIV-1 gp120 antibody PG9, primary screen, biochemical, TR-FRET; HIV-1 gp120 / PG9 antibody interaction; TR-FRET gp120-PG9 antibody binding; inhibition, % at 6.7 µM; hit rate 0.43% among 360,000; in the data active means inhibition above about 8.5%
JMJD2C inh: inhibitors of GASC-1 histone demethylase, primary screen, biochemical, fluorescence, DELFIA europium; Lysine-specific demethylase 4C (Homo sapiens), Q9H3R0; GST-JMJD2C(1-420) H3K9me3 demethylation; inhibition, % at 2.35 µM; hit rate 0.069% among 330,000; AID 2099, 2009;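 active means more than half of a compound's replicate wells show inhibition beyond 50%, single wells judged on their own value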;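 further: signal counts dimethyl H3K9 product captured on neutravidin plate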
Target sequence (Q9H3R0 1-420 limits assumed): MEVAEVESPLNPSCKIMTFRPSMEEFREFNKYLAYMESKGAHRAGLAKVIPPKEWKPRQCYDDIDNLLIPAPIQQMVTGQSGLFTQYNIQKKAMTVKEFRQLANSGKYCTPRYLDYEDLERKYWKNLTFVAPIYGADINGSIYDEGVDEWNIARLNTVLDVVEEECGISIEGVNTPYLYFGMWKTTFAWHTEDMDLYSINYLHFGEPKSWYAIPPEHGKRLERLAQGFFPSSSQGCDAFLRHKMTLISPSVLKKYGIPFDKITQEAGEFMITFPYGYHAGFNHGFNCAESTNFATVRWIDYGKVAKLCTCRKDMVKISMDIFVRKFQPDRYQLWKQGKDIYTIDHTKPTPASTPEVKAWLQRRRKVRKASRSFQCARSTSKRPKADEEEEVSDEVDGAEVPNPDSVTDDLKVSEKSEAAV
Rev-erbA mod: modulators of Rev-erb alpha DNA binding, primary screen, biochemical, FITC-DNA, fluorescence polarization, uHTS; hit rate 0.79% among 370,000; activity, % at 10 µM; Rev-erbα–FITC-DNA binding, 90 min;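 active means activity above about 14%, limit read from the data; passing the limit was not always enough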
PP5 primary: PP5 phosphatase inhibitors, primary screen, biochemical, fluorescence. hit rate 0.18% among 320,000. purified PP5c, OMFP substrate fluorescence. inhibition, % at 6.7 µM;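 active means inhibition above the campaign's mean inhibition across all tested compounds plus 3 SD, cut at about 9.5% in these data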
PP1 counter: PP1-alpha phosphatase inhibitors, primary screen, counter-screen for PP5 inhibitor project, biochemical, fluorescence, OMFP substrate, single point | Serine/threonine-protein phosphatase PP1-alpha catalytic subunit (Homo sapiens), P62136 | purified PP1alpha | inhibition, % at 6.7 µM | hit rate 0.9% among 320,000;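 active means inhibition above the mean inhibition of all tested compounds plus 3 SD, computed separately for each screening campaign, cut at about 15% in these data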
KLK7 zymogen act: proKLK7 zymogen activators, primary screen, biochemical, fluorescence intensity. purified proKLK7, EDANS-DABCYL substrate fluorescence; 100% is mature enzyme control, 0% vehicle. activation, % at 7 µM. hit rate 0.9% among 370,000. AID 652039, 2013;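 active means activation above the mean of all tested compounds plus 3 SD, computed per campaign excluding outliers beyond control limits, cut at about 13% in these data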
NR1D1 mod conf: modulators of Rev-erb alpha DNA binding, confirmation, biochemical, FITC-DNA, fluorescence polarization, single point. shares compounds with Rev-erbA mod. 90 min. activation, % at 25 µM. hit rate 61% among 3,000;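 active means activation at or above a set limit, or at least 3 SD above the negative control mean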
RORg DNA counter: modulation of RORgamma DNA binding, dose response, counter-screen for Rev-erb alpha modulator project, biochemical, fluorescence polarization, FITC-DNA; shares compounds with Rev-erbA mod; purified RORgamma protein-FITC-DNA binding; IC50, µM; hit rate 8% among 910; AID 1259320, 2017;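 active means Compounds whose fitted half-maximal concentration for disrupting protein-DNA binding is below 10 micromolar; the record names Rev-erb in its text, so the target is in doubt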
Hits are given with their value; n = inactive; x = no result shown.

SMILES	PG9 Ab binder	JMJD2C inh	Rev-erbA mod	PP5 primary	PP1 counter	KLK7 zymogen act	NR1D1 mod conf	others
CC(NC(=O)OC1CC2CCC1(C)C2(C)C)P(=O)(Oc1ccccc1)Oc1ccccc1 (stereo unspecified)	x	x	n	x	x	x	x
CCN1C(=O)C(=Cc2ccc(N3CCOCC3)o2)C(=O)N(CC)C1=S	n	n	n	n	n	n	x
CN1/C(=C\C=C2C(=O)NC(=O)NC2=O)C(C)(C)c2ccccc21	n	n	19.7	n	n	n	n
CN1c2ccc(Br)cc2[C@@H]2NCC[C@@H]2[C@@H]1CO	x	x	n	x	x	n	x
CN1C(=O)/C(=C\c2ccc(N3CCCCC3)o2)C(=O)NC1=S	n	n	109.9	n	n	n	132.5	RORg DNA counter=n
Brc1ccc2c(c1)-n1nncc1CNC2	n	x	n	x	x	n	x
O=C1NC(=O)N(c2ccc3c(c2)OCO3)C(=O)/C1=C/c1ccc(N2CCCC2)o1	n	n	n	n	n	n	x
COC(=O)c1cccc(N=Cc2c(O)n(Cc3ccc(F)cc3)c(=O)[nH]c2=O)c1	n	n	615.7	n	n	n	21.6
CC(=O)C1=C(C)OC2=C(C(=O)CCC2)[C@@]12C(=O)N(C)c1ccccc12	n	x	n	x	x	n	x
CN1C(=O)C(=Cc2ccc(N3CCOCC3)o2)C(=O)N(C)C1=S	n	n	39.0	n	n	n	44.2	RORg DNA counter=n
C[N+]1=C(N)NC2=C3CCCCC3ONC2C1 (stereo unspecified)	x	x	n	x	x	x	x
O=C(/C=C/c1c[nH]c2ccccc12)c1c(O)n(CCc2ccccc2)c(=O)[nH]c1=O	n	n	38.8	n	n	n	n
COC(=O)C1=C(c2ccc(F)cc2F)C[C@@H]2CC[C@H]1N2C(=O)NCCO	n	n	n	n	n	n	x
COC(=O)C1=C(c2ccc(F)cc2F)C[C@@H]2CC[C@H]1N2C(=O)NCCCOC(C)C	n	n	19.4	n	n	n	n
O=C(NCCN1CCC2(CC1)C(=O)NCN2c1ccccc1)c1ccc(Cl)cc1	n	x	n	x	x	n	x
CCCCCCCn1c(=O)c(C(=O)Nc2cnccn2)c(O)c2ccccc21	n	n	47.9	n	n	n	43.1	RORg DNA counter=n
CCOc1ccc(N2C(=O)NC(=O)/C(=C\c3ccc(N4CCCCC4)o3)C2=O)cc1	n	n	28.9	n	n	n	32.8
COc1ccc(CCn2c(O)c(C=Nc3ccc(F)cc3)c(=O)[nH]c2=O)cc1OC	n	n	130.3	n	n	n	69.1	RORg DNA counter=n
O=C(O)c1ccc(N=Cc2c(O)n(Cc3ccc(F)cc3)c(=O)[nH]c2=O)cc1	n	n	n	n	n	n	x
COc1cccc(-c2ccc3c(c2)C2c4cnnn4-c4ccccc4C(=O)N2CC3)c1 (stereo unspecified)	n	x	n	x	x	n	x
O=c1[nH]c(O)c(N=Nc2cc([N+](=O)[O-])ccc2O)c(=O)[nH]1	n	n	19.8	n	n	n	n
